Nine compounds from PubChem BioAssay (EPA / NIEHS) can be followed below.

A short description of experiment [1]: Tanguay_ZF_120hpf_SWIM_legacy: (Legacy) Oregon State University Tanguay Lab 120 Hour Post-fertilization zebrafish Assay for Swim Bladder Malformation (AID 2283654).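 Note: swim bladder malformation in each larva scored yes or no under brightfield.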 In a few lines:
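Embryos lacking chorions were exposed individually and statically to test chemical from 6 to 120 hpf at 28C, with 0.64% DMSO as vehicle. At 120 hpf, swim bladder malformation was recorded as present or absent by brightfield microscopy.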

The nature of experiment [2]: Tanguay_ZF_120hpf_TRUN_legacy: (Legacy) Oregon State University Tanguay Lab 120 Hour Post-fertilization zebrafish Assay for Truncated Body (AID 2283655). In a few lines: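 Tropical 5D wild-type embryos, dechorionated with pronase at 4 hpf, were placed singly in wells at 6 hpf and statically exposed at 28C until 120 hpf, final DMSO 0.64%. Truncated body was scored present/absent by brightfield microscopy.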

A short description of experiment [3]: Tanguay_ZF_120hpf_NC_legacy: (Legacy) Oregon State University Tanguay Lab 120 Hour Post-fertilization zebrafish Assay for Notochord and Tail Malformation (AID 2283656). In a few lines: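 Dechorionated 5D zebrafish, 1/well from 6 hpf; static exposure to 120 hpf, 28C, sealed, dark; final DMSO 0.64% v/v. NC scored binary (present/absent); dead embryos not scored. Fit vs DMSO baseline, gain direction.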

Read-out in experiment [4]: ABC Transporter (ABCB1), ABCB1 (gene 5243)
The experiment in a line: CLD_ABCB1_6hr: CellzDirect (CLD) Gene Expression Assay for ABC Transporter (ABCB1) at 6 hours (AID 2283659).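 Note: hits raise ABCB1 transcript above the DMSO vehicle baseline.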 The method in brief:
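Primary human hepatocytes (two donor preparations) dosed daily for two days with chemicals at multiple concentrations, 0.2% DMSO vehicle; harvested 6 h post-dose. ABCB1 mRNA induction quantified by qNPA chemiluminescence; gain-of-signal fitted versus DMSO.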

The test system of experiment [5] is Thyroperoxidase (TPO), gene 54314. The experiment in a line: CCTE_Simmons_AUR_rTPO: CCTE's Amplex UltraRed Assay for Thyroperoxidase (TPO) Inhibition, Simmons Lab (AID 2283662).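 For AC50: potency for loss of signal meaning inhibition of peroxidase activity.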 The method in brief: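 Rat thyroid microsomes (5 ug protein) were incubated with test compound (8 concentrations, 5 nM–87.5 uM final, 0.5% DMSO), 25 uM Amplex UltraRed and 300 uM H2O2 in 200 mM phosphate buffer for 30 min at 37C in the dark; fluorescence read at 544/590 nm.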

A short description of experiment [6]: Tanguay_ZF_120hpf_TR_legacy: (Legacy) Oregon State University Tanguay Lab 120 Hour Post-fertilization zebrafish Assay for Touch Response (AID 2283667). In a few lines: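 5D WT embryos; static exposure to 120 hpf, 28C, sealed/dark; DMSO 0.64% v/v final. TR scored present/absent; dead embryos excluded. Pos ctrl 5uM trimethyltin chloride.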
Read-out in experiment [7]: glucuronosyltransferase (UGT1A1), UGT1A1 (gene 54658)
The experiment in a line: CLD_UGT1A1_6hr: CellzDirect (CLD) Gene Expression Assay for glucuronosyltransferase (UGT1A1) at 6 hours (AID 2283672). The method in brief:
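Primary human hepatocytes from two donor preparations, dosed with fresh solutions in 0.2% DMSO, harvested at 6 h. UGT1A1 mRNA measured by qNPA chemiluminescence; induction fitted upward versus DMSO.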

Read-out in experiment [8]: ABC Transporter (ABCB11), ABCB11 (gene 8647)
The experiment in a line: CLD_ABCB11_6hr: CellzDirect (CLD) Gene Expression Assay for ABC Transporter (ABCB11) at 6 hours (AID 2283675).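 Note: hits raise ABCB11 mRNA level so AC50 marks induction.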 The method in brief: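 Human primary hepatocytes (two donor preparations) given fresh chemical daily at multiple concentrations, vehicle 0.2% DMSO. ABCB11 mRNA induction measured 6 h after dosing by qNPA chemiluminescence versus DMSO; cytotoxicity annotated from morphology.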

Read-out in experiment [9]: Broad substrate specificity ATP-binding cassette transporter ABCG2 (Homo sapiens) (UniProt Q9UNQ0)
The experiment in a line: CLD_ABCG2_6hr: CellzDirect (CLD) Gene Expression Assay for ABC Transporter (ABCG2) at 6 hours (AID 2283660). In a few lines:
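Primary human hepatocytes dosed daily with chemicals at multiple concentrations (0.2% DMSO vehicle), harvested 6 h after dosing. ABCG2 mRNA induction read by quantitative nuclease protection assay (qNPA) chemiluminescence; gain of signal fitted against DMSO baseline.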

Read-out in experiment [10]: xenobiotic metabolism (CYP1A1), CYP1A1 (gene 1543)
The experiment is described as follows: CLD_CYP1A1_6hr: CellzDirect (CLD) Gene Expression Assay for xenobiotic metabolism (CYP1A1) at 6 hours (AID 2283661).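 For AC50: potency for transcript induction above DMSO vehicle baseline.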 The method in brief: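 Primary human hepatocytes from two donors, compound versus 0.2% DMSO vehicle. CYP1A1 mRNA measured 6 h after dosing by quantitative nuclease protection assay with chemiluminescent read-out; induction fitted relative to DMSO, cytotoxicity flagged by microscopy.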

Read-out in experiment [11]: xenobiotic metabolism (CYP1A2), CYP1A2 (gene 1544)
The experiment is described as follows: CLD_CYP1A2_6hr: CellzDirect (CLD) Gene Expression Assay for xenobiotic metabolism (CYP1A2) at 6 hours (AID 2283663).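 For AC50: potency is for induction meaning a rise in mRNA above DMSO.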 In a few lines: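 Primary human hepatocytes from two donor preparations, dosed daily with multiple concentrations in 0.2% DMSO and harvested at 6 h. CYP1A2 mRNA induction measured by chemiluminescent qNPA, gain of signal fitted against DMSO; cytotoxicity flagged morphologically.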

Read-out in experiment [12]: xenobiotic metabolism (CYP1A1), CYP1A1 (gene 1543)
The experiment in a line: CLD_CYP1A1_24hr: CellzDirect (CLD) Gene Expression Assay for xenobiotic metabolism (CYP1A1) at 24 hours (AID 2283673). In a few lines: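 Primary human hepatocytes dosed daily with fresh solutions in 0.2% DMSO vehicle. mRNA measured at 24 h by quantitative nuclease protection assay with chemiluminescence; gain-of-signal fit versus DMSO, with morphology-based cytotoxicity flags.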

Read-out in experiment [13]: ABC Transporter (ABCB11), ABCB11 (gene 8647)
The experiment is described as follows: CLD_ABCB11_24hr: CellzDirect (CLD) Gene Expression Assay for ABC Transporter (ABCB11) at 24 hours (AID 2283674; active = hit-call score of the fitted dose curve at least 0.9, where 1 is the maximum; inactive = score below 0.9). In a few lines:
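Primary human hepatocytes were dosed daily for two days, with 0.2% DMSO vehicle. ABCB11 mRNA induction was measured at 24 hours by quantitative nuclease protection assay with chemiluminescence. Gain of signal was fitted relative to DMSO.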

Experiment [14] in a line: CCTE_Simmons_CellTiterGLO_HEK293T: Viability Assessment in CCTE's Assays for Thyroperoxidase (TPO) Inhibition, Simmons Lab (AID 2283665). In a few lines: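 Cytotoxicity counter-screen: human HEK293T cells in low-serum (1% FBS) medium receive test chemical, 5 nM to 87.5 uM final, for 24 h; ATP is quantified by luciferase luminescence.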
Read-out in experiment [15]: solute carrier (SLC22A6), SLC22A6 (gene 9356)
The experiment is described as follows: LTEA_HepaRG_SLC22A6: Life Technologies and Expression Analysis (LTEA) Assay for solute carrier (SLC22A6) using HepaRG (AID 2283653; active = hit-call score of the fitted dose curve at least 0.9, where 1 is the maximum; inactive = score below 0.9). The settings on record: mRNA level, 48 h; actives raise or lower the signal. In a few lines: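 Differentiated human HepaRG cells were exposed for 48 h in serum-free induction medium to eight concentrations (top 100 uM, half-log steps, 0.5% DMSO), in duplicate. SLC22A6 mRNA was quantified by qRT-PCR, normalised to ACTB, GAPDH and POLR2A, and fitted bidirectionally against DMSO.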

Read-out in experiment [16]: solute carrier (SLC10A1), SLC10A1 (gene 6554)
The experiment in a line: LTEA_HepaRG_SLC10A1: Life Technologies and Expression Analysis (LTEA) Assay for solute carrier (SLC10A1) using HepaRG (AID 2283657; active = hit-call score of the fitted dose curve at least 0.9, where 1 is the maximum; inactive = score below 0.9). The settings on record: mRNA level, 48 h; actives raise or lower the signal. The method in brief:
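Transcript levels were measured by qRT-PCR after human HepaRG cells received test chemical for 48 hours, up to 100 uM in half-log dilutions. Values come from bidirectional concentration-response fitting relative to 0.5% DMSO vehicle.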

Read-out in experiment [17]: matrix metalloproteinase-1 (MMP1), MMP1 (gene 4312)
The experiment is described as follows: LTEA_HepaRG_MMP1: Life Technologies and Expression Analysis (LTEA) Assay for matrix metalloproteinase-1 (MMP1) using HepaRG (AID 2283658; active = hit-call score of the fitted dose curve at least 0.9, where 1 is the maximum; inactive = score below 0.9). The settings on record: mRNA level, 48 h; actives raise or lower the signal. The method in brief: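 Differentiated HepaRG cells, plated 48 h then switched to serum-free induction medium, were exposed in duplicate for 48 h to eight half-log concentrations up to 100 uM in 0.5% DMSO; MMP1 mRNA measured by qRT-PCR, normalized to ACTB, GAPDH, POLR2A.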

Read-out in experiment [18]: Cytochrome P450 (CYP24A1_1), CYP24A1 (gene 1591)
The experiment is described as follows: LTEA_HepaRG_CYP24A1_1: Life Technologies and Expression Analysis (LTEA) Assay for Cytochrome P450 (CYP24A1_1) using HepaRG (AID 2283671; active = hit-call score of the fitted dose curve at least 0.9, where 1 is the maximum; inactive = score below 0.9). The settings on record: mRNA level, 48 h; actives raise or lower the signal. In a few lines:
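In this test, gene induction or suppression of CYP24A1 in human HepaRG liver cells is measured by qRT-PCR after 48 h chemical treatment (eight concentrations, maximum 100 uM). Values are fitted bidirectionally relative to DMSO.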

Inconclusive results are not listed. Calls of active or inactive are those of the source. Rule for the calls, unless noted: active = hit-call score of the fitted dose curve at least 0.9, where 1 is the maximum; inconclusive = response in the unintended direction; inactive = score below 0.9.

Sequence of Broad substrate specificity ATP-binding cassette transporter ABCG2 (Homo sapiens) (Q9UNQ0 whole entry, looked up): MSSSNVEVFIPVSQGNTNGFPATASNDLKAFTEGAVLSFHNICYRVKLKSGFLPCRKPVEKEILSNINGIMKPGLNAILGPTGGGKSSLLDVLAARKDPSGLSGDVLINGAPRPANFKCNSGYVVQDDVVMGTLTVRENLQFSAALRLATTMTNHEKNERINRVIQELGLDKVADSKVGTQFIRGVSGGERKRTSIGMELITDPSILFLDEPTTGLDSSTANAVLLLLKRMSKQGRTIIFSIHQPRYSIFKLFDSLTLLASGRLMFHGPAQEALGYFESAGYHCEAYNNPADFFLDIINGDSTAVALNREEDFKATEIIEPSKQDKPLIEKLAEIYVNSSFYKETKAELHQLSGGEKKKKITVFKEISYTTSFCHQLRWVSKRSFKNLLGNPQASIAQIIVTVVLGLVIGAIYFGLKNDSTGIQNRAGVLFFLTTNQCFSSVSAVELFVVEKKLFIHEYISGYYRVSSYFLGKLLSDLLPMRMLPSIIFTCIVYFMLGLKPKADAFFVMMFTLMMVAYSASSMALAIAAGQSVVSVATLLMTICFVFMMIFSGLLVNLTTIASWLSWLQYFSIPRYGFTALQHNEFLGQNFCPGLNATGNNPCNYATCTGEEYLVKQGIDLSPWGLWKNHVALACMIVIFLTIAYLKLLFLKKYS

As to `CCNP(=S)(OC)O/C(C)=C/C(=O)OC(C)C` (configuration not stated), the compound was called inactive in experiment [1], in [2], in experiment [3], in experiment [4], in [5] and in experiment [6]. For the same compound, the result in experiment [7] and in [8] was inactive.

With `CC(C)Nc1nc(Cl)nc(NC(C)C)n1`, the compound was called inactive in experiment [1], in experiment [2], in experiment [4], in [9] and in experiment [6]. In addition, the concentration at half-maximal activity (AC50) in [10] is 4.73 µM (active); in [11] it was 0.163 µM (active); in experiment [12], 11.4 µM (active).

Consider `Cc1c(COC(=O)[C@@H]2[C@H](/C=C(\Cl)C(F)(F)F)C2(C)C)cccc1-c1ccccc1`, for which the call in experiment [1], in [2], in [3], in [4], in experiment [9] and in [6] was inactive. In addition, the compound was classed as inactive in experiment [7].

With `COCC(C)N(C(=O)CCl)c1c(C)csc1C` (configuration not stated), the figures for the concentration at half-maximal activity (AC50) in experiment [1], in [2] and in experiment [6] were 8.24 µM (active), 30.8 µM (active) and 26.3 µM (active), respectively. Moreover, the call in experiment [4], in [9], in experiment [10], in experiment [12], in experiment [13] and in experiment [8] was inactive.

For `CS(=O)(=O)c1ccc(C(=O)C2C(=O)CCCC2=O)c([N+](=O)[O-])c1`, the compound was called inactive in experiment [1], in experiment [2], in experiment [4], in experiment [9], in experiment [11] and in experiment [14]. The outcome in [6], in experiment [13] and in [8] was inactive. Moreover, in experiment [5], the half-maximal activity concentration (AC50) is 30.6 µM (active).

In the case of `CC(C)Oc1cccc(NC(=O)c2ccccc2C(F)(F)F)c1`, the compound was called inactive in [15], in experiment [1], in experiment [2], in experiment [17], in experiment [4] and in experiment [6]. The outcome in experiment [18] and in experiment [7] was inactive. In addition, the AC50 was 74 µM (active) in experiment [16] and 20 µM (active) in experiment [12].

For `Clc1cccc(C(Cl)(Cl)Cl)n1`, the result in [1], in [2], in [4], in [7] and in experiment [8] was inactive. In addition, in experiment [10], the concentration at half-maximal activity (AC50) was 20 µM (active).

As to `CO/N=C(/C1=NOCCO1)c1ccccc1Oc1ncnc(Oc2ccccc2Cl)c1F`, the compound was classed as inactive in experiment [4], in experiment [9], in experiment [6] and in [8].

In the case of `CS(=O)(=O)c1cc(C(F)(F)F)ccc1C(=O)c1cnoc1C1CC1`, the call in experiment [1], in experiment [2], in [6], in experiment [7] and in experiment [8] was inactive.

Broadly, the AC50 is the concentration giving half of the maximal activity seen.
